In PubChem BioAssay AID602393 (Broad Institute, 2012):
Hit rate of the full screen: of about 350,000 compounds, about 7,000 (2%) were called active. Cut-off read from the data, not from the text of the source: active = activation above about 40%; inconclusive = no clear call, values can overlap the other calls; inactive = below that. What follows is part of a selection rich in actives, with near analogues and random picks from the rest.

Test: Bmi1 luciferase reporter increase in mESCs, primary screen, esBAF inhibitor project, mouse ES cells, Bmi1 luciferase knock-in, single point (AID 602393);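 note: 0% = median of the plate's neutral control wells and 100% = double that signal; a rise in the Bmi1 reporter signal indicates esBAF inhibition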
Settings: 24 h, at 12.5 µM, active compounds read high, 100% = twice the neutral-well signal

| SMILES | reporter increase |
| --- | --- |
| C=CCn1nc(C(=O)OCC)cc1-c1sc(NC(=O)c2ccccc2)nc1C | 4.24% (inactive) |
| C[C@H](CO)N1C[C@H](C)[C@H](CN(C)C(=O)Nc2ccc(C(F)(F)F)cc2)Oc2ccc(NS(=O)(=O)c3ccccc3)cc2CC1=O | -4.41% (inactive) |
| Clc1cccc(Cc2c(-c3cccc(Cl)c3)nc3ccc(Cl)cn23)c1 | 35.2% (inactive) |
| CN(C)c1ccc(CSc2ccccc2)cc1 | 75.8% (active) |
| O=C(C[C@H]1CC[C@H](NC(=O)Nc2ccccc2F)[C@@H](CO)O1)NCc1ccccc1 | 0.158% (inactive) |
| C[C@H](O)C#Cc1cnc2c(c1)C(=O)N([C@@H](C)CO)C[C@H](C)[C@H](CN(C)C(=O)c1ccccc1)O2 | -2.39% (inactive) |
| CO[C@H]1CN(C)C(=O)c2cc(NS(C)(=O)=O)ccc2OC[C@@H](C)N(C(=O)NC(C)C)C[C@@H]1C | -1.56% (inactive) |
| COCC(=O)N(C)C[C@H]1[C@@H](c2ccc(-c3cccnc3)cc2)[C@H](CO)N1C(C)=O | 3.19% (inactive) |
| O=C(c1cccc([N+](=O)[O-])c1)N1CCN(C(=O)c2ccco2)CC1 | -1.81% (inactive) |
| CCCn1nnnc1NC(=O)COc1ccc(Cl)cc1C | -3.97% (inactive) |
| Fc1cccc(Cc2c(-c3cccc(Cl)c3)nc3ccc(Br)cn23)c1 | 57.3% (active) |
| CCOC(=O)c1cc2ccccc2n1CC(=O)c1ccccc1 | 2.35% (inactive) |
| COc1ccc(S(=O)(=O)Nc2ccc3c(c2)C(=O)N([C@@H](C)CO)C[C@@H](C)[C@H](CN(C)Cc2ccc(C(F)(F)F)cc2)OCCCC[C@@H](C)O3)cc1 | -1.52% (inactive) |
| COc1ccc(N2C(=O)CN=C2Nc2cccc(C)c2C)cc1OC | -1.36% (inactive) |
| COc1ccc(C2=NN(C(=O)CSc3nc(=O)n4ccc(C)cc4n3)C(c3ccc(C)cc3)C2)cc1 (stereo unspecified) | 9.03% (inactive) |
| CCC(=O)N1C[C@H](C)[C@H](OC)CN(C)C(=O)c2ccc(NC(=O)Nc3ccc(Cl)cc3)cc2OC[C@H]1C | 4.13% (inactive) |
| Cc1ccc(CNC(=O)C(=O)c2cn(CC(=O)N3CCOCC3)c3ccccc23)cc1 | 20.4% (inactive) |
| Cc1ccc(S(=O)(=O)N2C[C@H](O)COC[C@@H]3O[C@@H](CC(=O)NCC4CCCCC4)CC[C@H]32)cc1 | -0.379% (inactive) |
| C[C@H]1CN([C@@H](C)CO)S(=O)(=O)c2ccc(-c3ccccc3)cc2O[C@H]1CN(C)C(=O)CC1CC1 | -0.183% (inactive) |
| O=C1C(=O)N(c2ccccc2)C(c2ccccc2)C1c1ccccc1 (stereo unspecified) | -0.185% (inactive) |
| CCCNC(=O)N1C[C@H](O)COC[C@H]2O[C@@H](CC(=O)NCc3ccncn3)CC[C@@H]21 | -2.02% (inactive) |
| COc1cc(-n2c(C)nc3cc(C(=O)NCc4ccco4)ccc32)cc(OC)c1OC | -1.78% (inactive) |
| COCCCNc1ccn2nc(-c3ccc(CC(C)C)cc3)cc2n1 | 24.7% (inactive) |
| O=C(NCC(=O)N1CCN(c2ccccc2F)CC1)c1cccs1 | 28.1% (inactive) |
| C=CCSc1nnc(N2C(=O)C(O)=C(C(=O)c3ccco3)C2c2ccc(F)cc2)s1 (stereo unspecified) | 10.6% (inactive) |
| COc1cc2ccccc2cc1C(=O)Nc1ccccc1C | 71.4% (active) |

| SMILES | reporter increase |
| --- | --- |
| CC(C)NC(=O)N(C)C[C@H]1Oc2c(NC(=O)c3ccncc3)cccc2C(=O)N([C@@H](C)CO)C[C@H]1C | 1.56% (inactive) |
| COC(=O)Cc1c(C)c2ccc(OCC(=O)NCc3ccc4c(c3)OCO4)cc2oc1=O | 4.08% (inactive) |
| C[C@H]1CCCCO[C@H](CN(C)C(=O)Nc2ccc3c(c2)OCO3)[C@@H](C)CN([C@@H](C)CO)C(=O)c2cc(NC(=O)Nc3ccccc3)ccc2O1 | 10.9% (inactive) |
| Cc1nonc1NC(=O)CSc1nc2ccccc2cc1C#N | 36.1% (inactive) |
| COCCCN1C(=O)c2ccc(C(=O)Nc3ccc(OC)cc3OC)cc2C1=O | -3.26% (inactive) |
| O=C(c1cccc(F)c1)N1CC[C@@H]2[C@@H](CO)Nc3ccc(C#Cc4cccc(F)c4)cc3[C@@H]21 | 2.36% (inactive) |
| C[C@@H]1CN([C@@H](C)CO)S(=O)(=O)c2ccc(C#Cc3ccccc3F)cc2O[C@H]1CN(C)C(=O)c1ccc2c(c1)OCO2 | 0.756% (inactive) |
| C[C@H](NC(=O)c1ccccc1)C(=O)OCC(=O)c1c[nH]c2ccccc12 | 4.74% (inactive) |
| Cc1ccc(C)c(N2CCN(C(=O)CCc3nc(-c4cccc(C(F)(F)F)c4)no3)CC2)c1 | 61.9% (active) |
| COc1ccc(Cc2nnc(NC(=O)Cc3cccs3)s2)cc1 | -12.5% (inactive) |
| C[C@@H]1CN([C@@H](C)CO)C(=O)Cc2cc(NC(=O)Nc3cccc4ccccc34)ccc2O[C@@H]1CN(C)CC1CCCCC1 | -7.15% (inactive) |
| COCC#Cc1cnc2c(c1)C(=O)N([C@@H](C)CO)C[C@@H](C)[C@H](CN(C)C(=O)Nc1ccccc1OC)O2 | -2.03% (inactive) |
| Cc1ccc2nc(/C(C#N)=C\c3ccc(OC(=O)c4cccs4)cc3)[nH]c2c1 | 113% (active) |
| Nc1ccc(N=Nc2ccccc2Cl)c(N)n1 | 76% (active) |
| O=C(Nc1cccc([N+](=O)[O-])c1)N1CCc2ccccc2C1 | 45.9% (active) |
| CC(C)n1c(COc2ccccc2)nc2ccccc21 | -1.17% (inactive) |
| CCC(=O)N(C)C[C@H]1Oc2ncc(-c3ccccc3OC)cc2C(=O)N([C@H](C)CO)C[C@H]1C | 2.4% (inactive) |
| O=C(Nc1ccccc1)c1ccccc1Br | 22.5% (inactive) |
| C[C@H]1CN([C@@H](C)CO)C(=O)c2cccc(NC(=O)Nc3ccccc3)c2O[C@H]1CN(C)Cc1ccc(C(F)(F)F)cc1 | -0.852% (inactive) |
| COCc1cccc(-c2csc(C(O)c3ccc(F)cc3)n2)c1 (stereo unspecified) | 49.8% (active) |
| COc1cccc(C(=O)Nc2nnc(S(=O)(=O)N3CCOCC3)s2)c1 | 1.13% (inactive) |
| O=[N+]([O-])c1ccc(N2CCOCC2)cc1 | 6.61% (inactive) |
| COCCCN1C(=O)c2ccc(C(=O)OCC(=O)NCc3ccccc3OC)cc2C1=O | -0.788% (inactive) |
| CC1CCN(C(=O)COC(=O)c2cc(S(=O)(=O)N3CCOCC3)ccc2Cl)CC1 | -5.57% (inactive) |
| Cc1nc2ccc(C(=O)N/N=C/c3ccc(O)cc3)cc2[nH]1 | -6.33% (inactive) |
| O=C(Cc1ccccn1)N[C@H]1CC[C@H](CCNS(=O)(=O)c2cccc(F)c2)O[C@@H]1CO | 0.895% (inactive) |

| SMILES | reporter increase |
| --- | --- |
| C[C@@H]1CN([C@H](C)CO)C(=O)c2cc(-c3ccccc3F)cnc2O[C@H]1CN(C)C(=O)NC1CCCCC1 | -2.88% (inactive) |
| COC(=O)C[C@H]1CC[C@H](NC(=O)c2ccccc2)[C@@H](CO)O1 | -1.98% (inactive) |
| CCc1ccc(NC(=O)Nc2ccncc2)cc1 | 19.8% (inactive) |
| COc1cccc(C(NC(C)=O)c2nc(-c3cnc4ccccc4c3)cs2)c1 (stereo unspecified) | -2.81% (inactive) |
| CSc1ccccc1OCc1cc(C(=O)N2C[C@H]3CC[C@H]2C3)no1 | 87.7% (active) |
| CCCNC(=S)N1CCC(NC(=O)c2ccc(OC)cc2)CC1 | 4.39% (inactive) |
| CO[C@@H]1CN(C)C(=O)c2cc(NC(=O)C3CC3)ccc2OC[C@H](C)N(Cc2ccc(F)cc2)C[C@@H]1C | -2.84% (inactive) |
| COC(=O)c1ccc(CNC(=O)c2ccc3oc(C(C)C)nc3c2)cc1 | 49% (active) |
| CC(=O)Nc1ccc(/C=N/NC(=O)c2cccs2)cc1 | 48.3% (active) |
| Cn1cnc(CCNC(=O)[C@H]2[C@H](CO)[C@H]3Cn4c(cccc4=O)[C@H]3N2C(=O)Nc2ccccc2)c1 | 6.91% (inactive) |
| COCC(=O)Nc1ccc2c(c1)C(=O)N(C)C[C@H](OC)[C@@H](C)CN(CC1CC1)[C@@H](C)CO2 | -0.99% (inactive) |
| Cc1cc(C(=O)Nc2cccc3c2O[C@@H](CN(C)S(=O)(=O)c2ccc(F)cc2)[C@@H](C)CN([C@H](C)CO)C3=O)n(C)n1 | 5.98% (inactive) |
| Cc1nn2c(=O)cc(COC(=O)c3ccc(NC(=O)C(C)(C)C)cc3)nc2s1 | 2.43% (inactive) |
| COc1ccccc1Nc1ncc(C(C)=O)c(C)n1 | 43.9% (active) |
| COc1ccccc1-c1noc(CSc2nc(C)cc(=O)[nH]2)n1 | -5.13% (inactive) |
| O=C(c1cccs1)N1CCCC(c2nc(-c3ccc(F)cc3)no2)C1 (stereo unspecified) | 51.6% (active) |
| C[C@H](CO)N1C[C@H](C)[C@@H](CN(C)C(=O)Nc2ccc3c(c2)OCO3)Oc2ccc(NS(=O)(=O)c3ccc(Cl)cc3)cc2CC1=O | -3.55% (inactive) |
| COc1ccc(S(=O)(=O)N(C)C[C@H]2OCCCC[C@@H](C)Oc3ccc(NS(=O)(=O)c4ccc(C)cc4)cc3C(=O)N([C@@H](C)CO)C[C@@H]2C)cc1 | 7.8% (inactive) |
| O=C(CN1CCOCC1)N[C@@H]1CC[C@@H](CCNC(=O)C2CCCCC2)O[C@@H]1CO | 0.276% (inactive) |
| CS(=O)(=O)Nc1ccc2c(c1)[C@H]1C[C@H](CC(=O)NCc3ccc(Oc4ccccc4)cc3)O[C@H](CO)[C@H]1O2 | 7.43% (inactive) |
| Cc1ccc(Cc2c(-c3ccccc3)nc3ccc(Cl)cn23)cc1 | 21% (inactive) |
| CCn1c(=N)n(CC(=O)c2cccc(OC)c2)c2ccccc21 | 64.8% (active) |
| CC(C)NC(=O)N(C)C[C@H]1Oc2ccc(NC(=O)CCC(F)(F)F)cc2CC(=O)N([C@@H](C)CO)C[C@@H]1C | -3.69% (inactive) |
| Cc1cc(C(=O)NCCc2ccc(Cl)cc2)n(-c2ccccc2)n1 | -4.28% (inactive) |
